Whole data set: some 59,000 sequences, median the read-out near -0.00055, cut for the lowest 2% near -2. This excerpt belongs to a sample that is enriched for the lowest values.

The assay is described as follows: Identification of proteins required for the processing of the EWS-FLI1 nascent transcript.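 Note: robust z of luciferase light less the median z of siRNAs with the same seed.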 Particulars: TC32 Ewing sarcoma NR0B1-luc vs CMV-luc (EWS-FLI1 target promoter against control promoter), 48 h; screened at 20 nM (by protocol). In outline:
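Genome-wide siRNA screen (Ambion v4.1, three siRNAs per gene, 20 nM final, RNAiMax) in Ewing sarcoma TC32 cells carrying NR0B1-promoter or CMV-promoter luciferase; OneGlo luciferase read 48 h post-transfection. Data normalized, z-score-MAD transformed and seed-adjusted.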
As for UCAUUGAGAAUUCUCCGGG against NENF, the seed-corrected z-score is 2.29. Next, UUAUUUAUCUGAGUUGUGA against NFIA-AS1: -2.52.

With UUGAGUGCAAAGGCUUGUC against SLC25A12, the seed-corrected z-score was 1.4. The value for UACCAUAUUAUACACUUGC against STARD6 was -0.0986; that for UUUAAUGUAACUCCCACUU against DLGAP2 was 0.4; that for UGAGUGAUAGUCUAGACUC against SOX9-AS1 was 0.0191. In turn, AAAAGACCAAAGCCCAUGU against RPLP1 came in with a seed-corrected z-score of -2.92. AUUUUGUCACUGGAAAGGC against OIP5 showed a seed-corrected z-score of 0.784. Next, UUCGUUCAGUGGGUUGUCC against SYNGR1: -0.497; AUGUUUGACAUUGUCCACG against KPNA2: -2.38. The value for AUCUUUAGAACAUCGGUGG against SLC25A14 was -0.984. The sequence UUAUCUGUGAGAGCAAUUA against LOC728752 gave a seed-corrected z-score of -1.23. Next, ACAUAGGUUGGGUCGAUCC against XYLT2: -1.65; UUUGGAGCCGAAAGCAUUG against TBX4: -0.381. The value for UUUUGUGCCUUCGUUAACC against ADAM9 was -0.742; that for UCAUUGAUUAGGUGGAUGC against RRP9 was -0.724; that for AAAGUUGCGGAAGCUGAUG against LRP3 was -2.42.

In turn, UCAGUGUUGGACUCCAUGC against NR2E3 displayed a seed-corrected z-score of 0.652. As to UAUGGGACAUCCUAAUCAC against KIAA0586, the seed-corrected z-score was -0.187. Next, AUAGGAGUAAGAAUUUUUG against NUDT10: -0.635; ACAGUUGCAACUUCCAUGC against KCND2: -2.77; UCUAGGCUCAGCAAUGACU against CD19: 0.138. Sequence AUAUGGUCAAAUGAGUUAG against KIF3B gave a seed-corrected z-score of 1.67.

Sequence UUUCAUCUCCAUCCGGUAG against JPH3 registered a seed-corrected z-score of -0.755. Next, AUCCUCACCAUGGACAACG against CELA3A: -0.518.

UUCUCUUCAACCCACUUGG against JAKMIP1 came in with a seed-corrected z-score of -2.7.

The sequence UACGUUAGGACGGCUCAGG against RLTPR had a seed-corrected z-score of -1.06. The value for UAAAGAGUAAAGGUCUUCC against ZNF540 was 0.799; that for UCUCCGUCCACAUUUGUUG against NTRK1 was 0.0167; that for UAACCUUCAACUCGCUGCC against NYNRIN was -1.01. For ACUUUUUACCUCCUCAUUC against OR4E2, the seed-corrected z-score is 1.72.

In turn, UACCUAUUUAGCAUAUUGG against GRIN2B returned a seed-corrected z-score of 1.13. The value for UUGGAAACUACAGAUGAGA against WDR82 was -2.39; that for AUCUGUAUUCUCACUAUAG against TTC23 was -1.15; that for AUAAGGAUUACUAGUUUUG against CDK8 was 0.165. The value for UUCUUGACUAUCUUCAUCU against CBX4 was -0.275; that for UGAACUAUUGGAAUGUCUC against SEC11C was 0.165; that for AAUAGCUGCAUAACUGUCU against CLTA was -3.36. Next, UGUUGCAUUCUUGUCAUCC against CRAMP1: -0.303; AAACUUGUCAUCAGCACGC against MUC13: 0.662; UUCUUCUCGGCCUGUUUCC against RPL13A: 0.511.

UCUUCGAACUGAAUGAGUG against ME2: the seed-corrected z-score is 0.165.

The sequence UAUUUAUUAGAAACAUGGG against ZNF415 displayed a seed-corrected z-score of -2.45. Next, UAGUGGAAGACGGAAAAGU against SFN: -0.0924; UUGCAAUUGAAUUCACAGC against SRI: -0.0706; UGAAAUGCUAAUGCGUGGG against RBM33: 0.224. Next, UUUCAGCUUCUUGUACUGG against ROCK1P1: -2.99. The value for UUAUAACCACUGACUCUCC against MIPEPP3 was 0.124; that for AUAAGAACAACAAAUACAC against C2CD4A was 0.789; that for UCUGUUCCAAUACUGCUUG against CD209 was -0.501. UGACAUACCAGAGGAAGUG against PLEKHH1 had a seed-corrected z-score of -0.0437. Turning to UCAGGUUCUUCCGUAGCUG against PHF21A, the seed-corrected z-score was determined as -0.312. Next, ACACUGACAAAUGUUAGGC against VWDE: -2.22; AAACUUAUAGAACUCACUG against CCDC148: -0.143. Next, UAAUCAUCCCGACCAACGC against P2RY10: -0.625. The value for UACUGUAUAGGAAACGAUC against ESPL1 was -0.0398; that for AAAUAUCCCAUAAUCAGUG against LYZ was -0.541.

The sequence UCAUAGAAGAGGUCUGUCU against PHF5A registered a seed-corrected z-score of -2.2. Next, AAGAGAUCCAGCUUCCUGC against SPEG: -0.187; UCAGGUGCAAAGCUACUGG against PARK2: -2.4. The value for UGCAGUAAACAUUUCGUUG against ADAMTS9 was -0.75; that for AAACGAUCAUGGUCUCUGC against COPA was -3.42; that for UGUCAUAUGGGCUUGCUCC against CEP250 was -0.255. Next, UUGUGGUAGAUGGGACUGG against DOK3: -3.05; UAAGAUAUGAACUCUGACG against ZNF234: 0.548. Consider AUUGAUGUAUGACUCUUCC against DDX55, for which the seed-corrected z-score was found to be -0.91. Next, AAGGUUGCUAUACGUGGGC against C19orf35: -2.85; UUUGUAAGGUUGCUGAUCG against CLIP1: 0.221.

In the case of UCCAGUUCCAGAACUAUCU against HES2, the seed-corrected z-score was found to be 0.537. The value for UUAUGGUCUUGAGGUAAGG against RNF6 was 0.418; that for AAUAUAACGACUAAUGUCC against CTNNBIP1 was 0.971. Next, AAAUGUUCACCUGUCUUCU against RPS4Y1: -0.188. Sequence UCUGCUGCUCGUCAAGUUC against MAP2K2 registered a seed-corrected z-score of 1.77. The value for UACUUGUGAUCAUCUAGAC against PSMD1 was -2.21; that for UAACGGAUGGUGUGGUUUC against BCOR was -0.0753; that for UUACUUCAAAACGGUAUCC against ASB17 was -9.19. UAUCAUUGCGUGUUGCUGC against BBOF1 had a seed-corrected z-score of 0.0553. Next, UCAUCAUCUUCUUCGAGGC against DCLRE1A: -2.16. Next, UACGCUUUCUCUACAGUAC against ZNF606: 0.237; ACUGUUAUCAGGAAAGUCC against PLCB2: -0.539. Next, UCAAUCACACGUCUUAUGC against TRMT5: 0.553. Turning to UCAUCUAGAAGAAUAUUCU against SGK494, the seed-corrected z-score worked out at 0.387. Next, AGAUCUAAUAACAAUAAGC against EIF2S3: -2.28; UCAAAUACUGGUCGAAUUC against SOX7: 0.0233.

The sequence UGGGAGCAAAGCAUAGUCG against PNMA3 registered a seed-corrected z-score of -1.88. Next, UAAUGUCAAAUUUUCCUCC against P2RX7: -0.332. Next, UGACUCAAAACUACCAUCC against CCNA2: -0.751; UAGGAAUCCUCGUUUAGUG against YWHAH: 0.112. With UAUGAUACACUGGUAGGGU against ZNF684, the seed-corrected z-score is -2.38.

With UAUCGGAAAGAUAGCCUGG against PTPN3, the seed-corrected z-score came out at 0.486.

On to UCUUCGUCCACUCUGAAUC against NMU, for which the seed-corrected z-score was -2.29. Next, AAACUUUCUCCUUAAGGCC against PRR11: -0.21. The value for UUUGUUGACUGCUUGACUG against METAP1D was 0.33. The value for ACUGGUAUUUGACAAGUCC against SGOL2 was -0.0318; that for UCUUGGUACUGGAUGCAGC against LOC645166 was 1.33. In the case of UGCUUUGUCGUAAUCUUCC against UNC45A, the seed-corrected z-score was -0.29. The value for UUUUGAGUGGGUAUCAACC against VIM was 0.533; that for UUUGAUUCCAUGUAGCUGU against MTCP1 was 0.871. As to AUCCUUAAUGUAACUAUUG against C12orf60, the seed-corrected z-score was 0.108. Next, AAAAGAACCUCCAACAAUC against COX16: -2; UUGUGGUCAAUGCCCUUGG against UBIAD1: -0.444; UUAUGCUAAAAUCUACUCC against TNKS2: -1.04.

Sequence UUCAUACUGAAGAUUUUCC against ZNF157 registered a seed-corrected z-score of -0.0023. The sequence UGUCUGAUUCAUUAUGAGC against CCDC74A yielded a seed-corrected z-score of -0.71. The value for AAUUCAUCCAUGAUUCUGC against FAM134B was -0.291; that for AUUGGAGAGAGGUUCAUUC against YWHAH was -0.058. The value for UGUCGGAUGAGGUCAUUGC against TNS4 was -2.96; that for UUGUGAACAGUUGAGGUGC against OSBP2 was -0.0205; that for UCUGGAUCUAUUAAGCUGC against LRRFIP2 was -2.34.

UAAUCUAUUGAUAUGCUGG against SLC25A32 displayed a seed-corrected z-score of 0.699. The value for UGCGGAUCAAGUCUGAGAC against MSH5 was -0.442.

Regarding UUAUCUCCAGCUAUGCUGU against LOC440292, the seed-corrected z-score was 1.49.

UCAUAGCAAAGGAUCAGCC against CDC42BPB registered a seed-corrected z-score of -3.29. The value for UAGCCUAUCAAUGAAACCU against ZNF222 was 0.694; that for UCUGGUAGUUCUUCAAGGC against LINC00238 was 0.0623.

For UUCCAGUAUGCUGAUUUCC against SLC8B1, the seed-corrected z-score was -2.95. With UUACUAGAAUCCUCAAUUG against OXR1, the seed-corrected z-score came to -0.746. As to UAUGAUUUAAUCACCUCCU against LOC653513, the seed-corrected z-score was found to be 0.00911.

Turning to UCCUCUUCGAAUGUUGUCG against TSPAN15, the seed-corrected z-score was determined as -0.886. Regarding UUGGGUUCUACAAGCUUCC against SDE2, the seed-corrected z-score stood at -0.135. Next, UCGCUGUCCUUUAAGAGGC against NKAIN4: -0.183; UUCGAAAUGCCUGAUAGCC against P3H2: 0.287. The value for UUUGUUCAAGGUUAAUCCC against LRRC27 was 0.333; that for UUAGCAUUCCUGGAAUCCG against EIF5B was -2.11; that for UCAGGGUCCAUUGUCACCA against IGSF23 was -0.567. UUUGCAGCCUCGGUUAUAG against PWWP2B returned a seed-corrected z-score of 0.352.

UAGAGGCACCGAGUCAACG against DBF4B came in with a seed-corrected z-score of 0.153. Next, UUGAUAUUUGUGAAUCUCC against FERMT1: -0.474; ACAGGUGCAUUGGACUUGG against KCTD15: -3.06. Sequence AAGACAAUAAUGUUGCUGC against CLDN17 displayed a seed-corrected z-score of -0.436. The value for UCAGCUGAUAUCUUGUUGC against UBOX5 was 0.0283; that for AUGAAGCUCAGUCAGGUCG against TMCC2 was -2.16; that for UGCUGAACUAGGGAAGUGC against MAGIX was -0.0881.

The values are drawn from PubChem BioAssay AID1159506 (National Center for Advancing Translational Sciences (NCATS), 2015).
